# Source: the supplement of paper PMC8728848
# The full list was thinned out, with the strongest signals kept by preference.
# B1: Dectin-1 CTLD (Mus musculus), Q6QLQ4 (protein)
# chain: MKYHSHIENLDEDGYTQLDFSTQDIHKRPRGSEKGSRAPSSPWRPIAVGLGILCFVVVVVAAVLGALAFWRHNSGRNPEEKDNFLSRNKENHKPTESSLDEKVAPSKASQTTGGFSQSCLPNWIMHGKSCYLFSFSGNSWYGSKRHCSQLGAHLLKIDNSKEFEFIESQTSSHRINAFWIGLSRNQSEGPWFWEDGSAFFPNSFQVRNTVPQESLLHNCVWIHGSEVYNQICNTSSYSICEKEL
# B2: LEA (Lycopersicon esculentum) (protein)
# chain: NEVFDVPMNETIGVESINASVGGYPRCGAQGDGGNCPSGMCCSVWGWCGKTYGYCAPQNCQKQCPAPYPEGRCGWQADGKSCPNGKCCSYGGWCGTTSDYCARQNCQKQCILPSPPPPPPPPPGFPRPECGLQKNGERCTKPGECCSIWGLCGATYKYCDPQHCQKQCSAPFPPGRCGWQADGRPCPTGQCCSFSGWCGTTSAHCTYPQCVSQCNDPRFPSSLNNRIQSFML
# How the values were obtained:
# Assay in all cases: glycan array binding signal (z-score within array); higher = stronger binding
# Conditions in all cases: glycan notation: IUPAC condensed, linker removed
# Fuc(a1-2)Gal(b1-4)GlcNAc = target: Fuc(a1-2)Gal(b1-4)GlcNAc
# Method in brief: (§1)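 Glycan array data were curated from 3228 arrays in the Consortium for Functional Glycomics database and kept only where the protein sequence was available. Glycan names were converted to IUPAC-condensed notation, and columns mapping to the same glycan were averaged. The binding signal is a within-array Z-score, averaged across arrays of the same protein sequence at different concentrations or buffers and across linkers. Negative Z-scores can be read as non-binding.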
# Fuc(a1-4)GlcNAc = target: Fuc(a1-4)GlcNAc
# Method in brief: as §1
# Gal(b1-2)Gal = target: Gal(b1-2)Gal
# Method in brief: as §1
# Gal(b1-3)Gal = target: Gal(b1-3)Gal
# Method in brief: as §1
# [1] = target: Gal(b1-3)GalNAc(b1-4)[Neu5Ac(a2-3)]Gal(b1-4)Glc
# Method in brief: as §1
# [2] = target: Gal(b1-3)[Neu5Ac(a2-6)]GlcNAc
# Method in brief: as §1
# [3] = target: Gal3S(b1-3)[Fuc(a1-4)]GlcNAc
# Method in brief: as §1
# Gal4S6S(b1-4)GlcNAc = target: Gal4S6S(b1-4)GlcNAc
# Method in brief: as §1
# GlcA(b1-3)Gal = target: GlcA(b1-3)Gal
# Method in brief: as §1
# [4] = target: GlcNAc(b1-3)Gal(b1-4)GlcNAc(b1-3)Gal(b1-4)GlcNAc
# Method in brief: as §1
# [5] = target: GlcNAc(b1-4)[GlcNAc(b1-6)]GalNAc
# Method in brief: as §1
# Kdn(a2-3)Gal(b1-3)GlcNAc = target: Kdn(a2-3)Gal(b1-3)GlcNAc
# Method in brief: as §1
# [6] = target: Man(a1-2)Man(a1-2)Man(a1-3)[Man(a1-2)Man(a1-6)[Man(a1-3)]Man(a1-6)]Man(b1-4)GlcNAc(b1-4)GlcNAc
# Method in brief: as §1
# [7] = target: Man(a1-2)Man(a1-3)[Man(a1-2)Man(a1-6)]Man
# Method in brief: as §1
# Man(b1-4)GlcNAc = target: Man(b1-4)GlcNAc
# Method in brief: as §1
# [8] = target: Neu5Ac(a2-3)Gal(b1-3)GlcNAc
# Method in brief: as §1
# [9] = target: Neu5Ac(a2-3)Gal(b1-3)[Neu5Ac(a2-6)]GalNAc
# Method in brief: as §1
# [10] = target: Neu5Ac(a2-3)Gal(b1-4)[Fuc(a1-3)]GlcNAc(b1-3)Gal(b1-4)GlcNAc
# Method in brief: as §1
# [11] = target: Neu5Ac(a2-3)Gal(b1-4)[Fuc(a1-3)]GlcNAc(b1-3)Gal(b1-4)[Fuc(a1-3)]GlcNAc(b1-3)Gal(b1-4)[Fuc(a1-3)]GlcNAc
# Method in brief: as §1
# [12] = target: Neu5Ac(a2-3)[Neu5Ac(a2-6)]GalNAc
# Method in brief: as §1
# Neu5Ac(a2-6)GalNAc = target: Neu5Ac(a2-6)GalNAc
# Method in brief: as §1
# [13] = target: Neu5Ac(a2-8)Neu5Ac(a2-8)Neu5Ac
# Method in brief: as §1
# [14] = target: Fuc(a1-2)Gal6S(b1-4)Glc6S
# Method in brief: as §1
# [15] = target: Fuc(a1-2)Gal6S(b1-4)GlcNAc
# Method in brief: as §1
# [16] = target: Fuc(a1-2)[Gal(a1-3)]Gal(b1-4)GlcNAc
# Method in brief: as §1
# [17] = target: Fuc(a1-2)[Gal(a1-4)]Gal(b1-4)GalNAc
# Method in brief: as §1
# [18] = target: Fuc(a1-2)[GalNAc(a1-3)]Gal(b1-3)GlcNAc
# Method in brief: as §1
# [19] = target: Fuc(a1-2)[GalNAc(a1-3)]Gal(b1-4)GlcNAc
# Method in brief: as §1
# [20] = target: Fuc(a1-2)[GalNAc(a1-4)]Gal(b1-4)GlcNAc
# Method in brief: as §1
# [21] = target: Fuc(a1-3)[Gal(b1-4)]GlcNAc(b1-4)Gal(b1-4)[Fuc(a1-3)]GlcNAc(b1-4)Gal(b1-4)[Fuc(a1-3)]GlcNAc
# Method in brief: as §1
# [22] = target: Fuc(a1-3)[Gal3S(b1-4)]GlcNAc6S
# Method in brief: as §1
# Gal(a1-4)GlcNAc = target: Gal(a1-4)GlcNAc
# Method in brief: as §1
# [23] = target: Gal(b1-3)GalNAc(b1-3)Gal(a1-4)Gal(b1-4)Glc
# Method in brief: as §1
# [24] = target: Gal(b1-3)[Neu5Ac(a2-6)]GlcNAc(a1-4)Gal(b1-4)Glc
# Method in brief: as §1
# [25] = target: Gal(b1-4)GalNAc(b1-3)[Fuc(a1-2)]Gal(b1-4)GlcNAc
# Method in brief: as §1
# [26] = target: Gal(b1-4)GlcNAc(b1-6)GalNAc
# Method in brief: as §1
# Gal6S(b1-4)Glc = target: Gal6S(b1-4)Glc
# Method in brief: as §1
# GalNAc(a1-3)GalNAc = target: GalNAc(a1-3)GalNAc
# Method in brief: as §1
# [27] = target: GalNAc(b1-3)Gal(a1-4)Gal(b1-4)GlcNAc
# Method in brief: as §1
# GlcNAc(b1-3)Gal = target: GlcNAc(b1-3)Gal
# Method in brief: as §1
# [28] = target: GlcNAc(b1-3)Gal(b1-3)GalNAc
# Method in brief: as §1
# [29] = target: GlcNAc(b1-4)Gal(b1-4)GlcNAc
# Method in brief: as §1
# [30] = target: GlcNAc(b1-4)GlcNAc(b1-4)GlcNAc(b1-4)GlcNAc(b1-4)GlcNAc(b1-4)GlcNAc
# Method in brief: as §1
# GlcNAc(b1-6)GalNAc = target: GlcNAc(b1-6)GalNAc
# Method in brief: as §1
# [31] = target: Man(a1-2)Man(a1-2)Man(a1-6)[Man(a1-3)]Man
# Method in brief: as §1
# [32] = target: Neu5Ac(a2-3)Gal(b1-3)GalNAc
# Method in brief: as §1
# [33] = target: Neu5Ac(a2-3)Gal(b1-3)GalNAc6S
# Method in brief: as §1
# [34] = target: Neu5Ac(a2-3)Gal(b1-4)GlcNAc(b1-3)Gal(b1-3)GlcNAc
# Method in brief: as §1
# [35] = target: Neu5Ac(a2-3)Gal(b1-4)GlcNAc(b1-3)Gal(b1-4)[Fuc(a1-3)]GlcNAc
# Method in brief: as §1
# [36] = target: Neu5Ac(a2-3)[GalNAc(b1-4)]Gal(b1-4)Glc
# Method in brief: as §1
# [37] = target: Neu5Ac(a2-6)Gal(b1-4)GlcNAc(b1-2)Man(a1-3)[Neu5Ac(a2-6)Gal(b1-4)GlcNAc(b1-2)Man(a1-6)]Man(b1-4)GlcNAc(b1-4)GlcNAc
# Method in brief: as §1
# [38] = target: Neu5Gc(a2-3)Gal(b1-4)[Fuc(a1-4)]GlcNAc
# Method in brief: as §1
binder,measurement,setting,value
B1,glycan array binding signal (z-score),Fuc(a1-2)Gal(b1-4)GlcNAc,-0.083
same,glycan array binding signal (z-score),Fuc(a1-4)GlcNAc,-0.141
same,glycan array binding signal (z-score),Gal(b1-2)Gal,-0.384
same,glycan array binding signal (z-score),Gal(b1-3)Gal,-0.471
same,glycan array binding signal (z-score),[1],-0.16
same,glycan array binding signal (z-score),[2],-0.392
same,glycan array binding signal (z-score),[3],-0.474
same,glycan array binding signal (z-score),Gal4S6S(b1-4)GlcNAc,-0.021
same,glycan array binding signal (z-score),GlcA(b1-3)Gal,4.11
same,glycan array binding signal (z-score),[4],-0.18
same,glycan array binding signal (z-score),[5],9.99
same,glycan array binding signal (z-score),Kdn(a2-3)Gal(b1-3)GlcNAc,-0.044
same,glycan array binding signal (z-score),[6],0.004
same,glycan array binding signal (z-score),[7],-0.241
same,glycan array binding signal (z-score),Man(b1-4)GlcNAc,-0.259
same,glycan array binding signal (z-score),[8],-0.294
same,glycan array binding signal (z-score),[9],-0.324
same,glycan array binding signal (z-score),[10],-0.03
same,glycan array binding signal (z-score),[11],7.53
same,glycan array binding signal (z-score),[12],-0.211
same,glycan array binding signal (z-score),Neu5Ac(a2-6)GalNAc,0.06
same,glycan array binding signal (z-score),[13],5.28
B2,glycan array binding signal (z-score),Fuc(a1-2)Gal(b1-4)GlcNAc,1.11
same,glycan array binding signal (z-score),[14],-0.512
same,glycan array binding signal (z-score),[15],-0.55
same,glycan array binding signal (z-score),[16],2.51
same,glycan array binding signal (z-score),[17],2.53
same,glycan array binding signal (z-score),[18],-0.547
same,glycan array binding signal (z-score),[19],2.5
same,glycan array binding signal (z-score),[20],2.62
same,glycan array binding signal (z-score),[21],-0.541
same,glycan array binding signal (z-score),[22],0.546
same,glycan array binding signal (z-score),Gal(a1-4)GlcNAc,-0.545
same,glycan array binding signal (z-score),[23],-0.547
same,glycan array binding signal (z-score),[24],-0.546
same,glycan array binding signal (z-score),[25],2.17
same,glycan array binding signal (z-score),[26],0.621
same,glycan array binding signal (z-score),[3],-0.518
same,glycan array binding signal (z-score),Gal6S(b1-4)Glc,-0.518
same,glycan array binding signal (z-score),GalNAc(a1-3)GalNAc,-0.553
same,glycan array binding signal (z-score),[27],2.55
same,glycan array binding signal (z-score),GlcNAc(b1-3)Gal,-0.567
same,glycan array binding signal (z-score),[28],-0.526
same,glycan array binding signal (z-score),[29],1.96
same,glycan array binding signal (z-score),[30],2.26
same,glycan array binding signal (z-score),GlcNAc(b1-6)GalNAc,-0.545
same,glycan array binding signal (z-score),Kdn(a2-3)Gal(b1-3)GlcNAc,-0.443
same,glycan array binding signal (z-score),[31],-0.296
same,glycan array binding signal (z-score),[32],-0.56
same,glycan array binding signal (z-score),[33],-0.466
same,glycan array binding signal (z-score),[34],-0.129
same,glycan array binding signal (z-score),[35],-0.542
same,glycan array binding signal (z-score),[36],-0.536
same,glycan array binding signal (z-score),[37],-0.502
same,glycan array binding signal (z-score),[38],-0.041
